Test results taken from PubChem BioAssay (NCATS).
Several values for one entry are separate records, joined by “and”; a condition that tells them apart may be missing. Equal values may be shown once. Records with an inconclusive call do not appear. A call without a number means that no potency is given here. Activity calls are given as the source filed them. Unless noted, calls follow the shape of the dose curve; as a rule, active = well fitted curve in the direction sought with a large enough effect; inconclusive = small, poorly fitted or top-dose-only effect, or another doubt; inactive = no such curve, though single readings can be large; an effect the other way counts as inactive or inconclusive.

Columns and labels:
[1] = target: Calcium and integrin-binding protein 1 (Homo sapiens) (UniProt Q99828); test: Primary qHTS for Identification of Calcium Integrin Binding Protein 1 (CIB1) Competitor (AID 1508620);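 also: GST tagged CIB1 binding a fluorescein labelled alphaIIb integrin peptide tracer; top concentration of the series differs between compounds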
Chain of Calcium and integrin-binding protein 1 (Homo sapiens) (Q99828 whole entry, looked up): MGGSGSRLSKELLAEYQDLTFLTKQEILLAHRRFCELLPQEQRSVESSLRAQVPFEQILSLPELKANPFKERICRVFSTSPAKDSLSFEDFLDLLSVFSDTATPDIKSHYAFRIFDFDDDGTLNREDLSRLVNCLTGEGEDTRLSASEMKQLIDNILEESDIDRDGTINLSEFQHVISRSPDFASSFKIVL
Procedure, shortened: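 Fluorescence polarization competition: CIB1-GST (1 uM final) preincubated with compound 15 min at room temperature, then FITC-labeled alphaIIb peptide (100 nM final) added for another 15 min. Polarization read at Ex 480/Em 540.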

[2] = target: Cytochrome P450 2D6 (Homo sapiens) (UniProt P10635); test: Cytochrome P450 family 2 subfamily D member 6 (CYP2D6) small molecule antagonists: luciferase biochemical (cell-free) qHTS assay (AID 1645840; active = well fitted curve in the direction sought with a large enough effect in the repeat runs; an effect the other way counts as inactive or inconclusive; also: nearly all actives have a fitted effect of over 55% in size; also: potency is read from the fitted curve at half-maximal effect)
Chain of Cytochrome P450 2D6 (Homo sapiens) (P10635 whole entry, looked up): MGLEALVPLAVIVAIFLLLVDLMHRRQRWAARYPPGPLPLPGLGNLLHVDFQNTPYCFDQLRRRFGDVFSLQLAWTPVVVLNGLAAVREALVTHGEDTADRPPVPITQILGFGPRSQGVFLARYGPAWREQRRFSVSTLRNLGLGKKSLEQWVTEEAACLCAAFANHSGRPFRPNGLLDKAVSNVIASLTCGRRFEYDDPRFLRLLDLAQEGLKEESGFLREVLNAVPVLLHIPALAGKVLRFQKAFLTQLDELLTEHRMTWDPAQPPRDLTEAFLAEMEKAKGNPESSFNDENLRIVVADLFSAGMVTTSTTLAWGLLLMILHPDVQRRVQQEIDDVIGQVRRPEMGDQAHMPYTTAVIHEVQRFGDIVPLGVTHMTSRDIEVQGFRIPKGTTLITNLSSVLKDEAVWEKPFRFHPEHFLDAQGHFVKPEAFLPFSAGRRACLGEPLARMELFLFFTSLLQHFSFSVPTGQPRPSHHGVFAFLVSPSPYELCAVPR
Procedure, shortened: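 P450-Glo CYP2D6 system: proluciferin substrate converted by enzyme to luciferin, read by luminescence proportional to activity. Enzyme-substrate mix with compound 10 min at room temperature, then NADPH regeneration 1 h before detection reagent.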

[3] = target: Cytochrome P450 2C9 (Homo sapiens) (UniProt P11712); test: Cytochrome P450 family 2 subfamily C member 9 (CYP2C9) small molecule antagonists: luciferase biochemical (cell-free) qHTS assay (AID 1645842; active = well fitted curve in the direction sought with a large enough effect in the repeat runs; an effect the other way counts as inactive or inconclusive; also: nearly all actives have a fitted effect of over 55% in size; also: potency is read from the fitted curve at half-maximal effect)
Chain of Cytochrome P450 2C9 (Homo sapiens) (P11712 whole entry, looked up): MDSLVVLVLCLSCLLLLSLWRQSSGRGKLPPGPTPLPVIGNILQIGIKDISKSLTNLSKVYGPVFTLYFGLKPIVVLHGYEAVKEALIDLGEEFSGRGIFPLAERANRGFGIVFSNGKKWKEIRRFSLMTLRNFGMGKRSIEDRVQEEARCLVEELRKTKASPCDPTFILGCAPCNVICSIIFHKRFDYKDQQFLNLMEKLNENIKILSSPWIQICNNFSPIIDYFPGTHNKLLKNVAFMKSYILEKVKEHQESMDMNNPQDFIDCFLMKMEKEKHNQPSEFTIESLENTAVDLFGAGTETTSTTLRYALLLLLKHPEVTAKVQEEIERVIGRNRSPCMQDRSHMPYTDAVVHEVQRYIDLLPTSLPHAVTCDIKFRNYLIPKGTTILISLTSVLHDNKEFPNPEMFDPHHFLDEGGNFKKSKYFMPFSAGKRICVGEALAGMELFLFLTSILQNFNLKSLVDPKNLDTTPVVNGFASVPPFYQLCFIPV
Procedure, shortened: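 P450-Glo CYP2C9 system: proluciferin substrate with enzyme in mix containing 0.4% BSA, 10 min at room temperature, then NADPH regeneration solution added and incubated 1 h at 37C. Detection reagent stopped reaction; luminescence read after 20 min as RLU.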

[4] = Primary qHTS for inhibitors of nuclear receptor binding SET domain protein 2 (NSD2) in an isogenic RCH-ACV NSD2 p.E1099K mutant (9B) (AID 1645876); also: nearly all actives have a fitted effect of over 70% in size; also: potency is read from the fitted curve at half-maximal effect
[5] = Primary qHTS for inhibitors of nuclear receptor binding SET domain protein 2 (NSD2) in an RCH-ACV wild type WT cells (2C) (AID 1645877); also: nearly all actives have a fitted effect of over 70% in size; also: potency is read from the fitted curve at half-maximal effect

SMILES | Potency [1] | Potency [2] | Potency [3] | Potency [4] | Potency [5]
Cn1cc(-c2ccc(S(=O)(=O)n3ccc(/C=C/C(=O)Nc4ccccc4N)c3)cc2)cn1 | inactive | 2.68 µM (active) | 0.849 µM (active) | 649 nM (active) and 934 nM (active) | 649 nM (active) and 833 nM (active)
FC(F)(F)c1ccccc1-c1cc(C(F)(F)F)c2nc(C3=NOC4(CCCCC4)C3)[nH]c2c1 | inactive | inactive | inactive | 18.3 µM (active) | 14.5 µM (active)
COCCCNC(=O)c1ccc(Cn2c(=O)c3ccccc3n(Cc3ccc(C(C)C)cc3)c2=O)cc1 | inactive | inactive | 1.51 µM (active) | inactive | inactive
CN1CCC(c2cn(C)c3ccc(OS(=O)(=O)c4c(F)cccc4F)cc23)CC1 | inactive | 12 µM (active) | 9.52 µM (active) | 18.3 µM (active) | 23 µM (active)
COc1cc(/C=N\NC(=O)c2ccc3c(c2)OCO3)ccc1OCc1ccccc1 | inactive | 2.39 µM (active) | 2.39 µM (active) | inactive | inactive
CC(C)(C)Oc1ccc(OCC2Cc3ccccc3CN2C(=O)c2cccc3ccccc23)cc1 (stereo not given) | inactive | inactive | 1.69 µM (active) | inactive | inactive
COc1cc2c(cc1OCCCN1CCCC1)N=C(N)C21CCC1 | inactive | 23.9 µM (active) | inactive | inactive | inactive
CCN1CCN(Cc2ccc(C(=O)Nc3ccc(C)c(Oc4ccc5c(c4)CC(=O)N5)c3)cc2C(F)(F)F)CC1 | inactive | 16.9 µM (active) | 23.9 µM (active) | 16.3 µM (active) | 16.3 µM (active)
C[C@@H](NC(=O)c1ccc(C#Cc2cccc(F)c2)cn1)C(C)(C)O | inactive | inactive | 16.9 µM (active) | inactive | inactive
CCOC(=O)N1c2ccc(C(F)(F)F)cc2C(N(Cc2cc(C(F)(F)F)cc(C(F)(F)F)c2)C(=O)OC)CC1CC (stereo not given) | inactive | inactive | inactive | inactive | inactive
Cc1ccc(NC(=O)C(C)C)cc1C1CCN(Cc2ccc(Oc3ccc(F)c(F)c3)cc2)CC1 | inactive | 5.35 µM (active) | 9.52 µM (active) | 12.9 µM (active) | 9.16 µM (active)
COc1cc2c(cc1OC(C)C)[C@H](c1ccc(Cl)cc1)N(c1ccc(N(C)CC3CCC(N4CCN(C)C(=O)C4)CC3)cc1)C(=O)C2 (stereo not given in full) | inactive | 21.3 µM (active) | 6.74 µM (active) | 1.83 µM (active) and 2.09 µM (active) | 817 nM (active) and 1.18 µM (active)
Cn1cc(-c2ccc(F)c(C(F)(F)F)c2)nc1C1CCN(c2ncnc3[nH]ncc23)CC1 | inactive | inactive | inactive | inactive | inactive
O=C(c1ccc(OC(F)F)c(C#Cc2ccccn2)c1)N1Cc2cccnc2C1 | inactive | 21.3 µM (active) | inactive | inactive | inactive
CCOc1ccc(S(=O)(=O)N2CCCCCC2)c2ccccc12 | inactive | inactive | 7.56 µM (active) | inactive | inactive
O=C(NCC1(N2CCN(c3ccccc3)CC2)CCOCC1)c1cccnc1Sc1ccccc1 | inactive | inactive | 3.79 µM (active) | inactive | inactive
Cc1cc(C(=O)Nc2cc(Nc3ccc4c(/C=C/c5ccccn5)n[nH]c4c3)ccc2F)n(C)n1 | inactive | 7.56 µM (active) | 4.25 µM (active) | 7.28 µM (active) and 7.42 µM (active) | 9.16 µM (active) and 7.42 µM (active)
O=C(Nc1ccc(Cl)cc1)C1CCCN(C(=O)c2cccc(-c3ccco3)c2)C1 (stereo not given) | inactive | 13.5 µM (active) | 15.1 µM (active) | 14.5 µM (active) | 23 µM (active)
Cc1ccc(C2(C(=O)N3CCC(n4nc(-c5ccccc5)oc4=O)CC3)CC2)cc1 | inactive | 13.5 µM (active) | 0.756 µM (active) | inactive | inactive
CC#CC(=O)Nc1ccc2ncnc(Nc3cccc(Br)c3)c2c1 | inactive | inactive | inactive | 1.29 µM (active) and 1.3 µM (active) | 1.03 µM (active) and 1.16 µM (active)
O=C(NCCCNc1nc(Nc2cccc(CN3CCOCC3)c2)ncc1C1CC1)C1CCC1 | inactive | 6.01 µM (active) | 8.49 µM (active) | 2.63 µM (active) | 1.18 µM (active)
COCc1c(Cl)ccc2c1CC[C@H]2c1ncc[nH]1 | inactive | 1.9 µM (active) | 21.3 µM (active) | inactive | inactive
CC(C)c1noc(C2CCN(c3ncnc(Nc4ccc(S(C)(=O)=O)cc4F)c3[N+](=O)[O-])CC2)n1 | inactive | inactive | inactive | inactive | inactive
O=C1c2ccc(Nc3ccc(F)cc3F)cc2CCc2ccc(OCC(O)CO)cc21 (stereo not given) | inactive | 26.8 µM (active) | 6.01 µM (active) | 16.3 µM (active) | 18.3 µM (active)
